Assay outcomes from PubChem BioAssay.
A selection: hits, their analogues and other compounds. The true share with any hit is near 2.3%.
Nrf2 block – Nrf2 pathway inhibition. A549 ARE-Fluc reporter, luciferase luminescence, 18-24 h. Potency, µM (doses to about 46 µM), for inactives: top-dose activity change, negative = inhibition, hits mostly inhibitors. actives 2.1% (n = 360,000). AID 504444; further: potency means the concentration at half of the fitted maximal effect; on the % scale 0 is the no-effect control and ±100 the full control effect; nearly all actives have a fitted effect of over 60% in size
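Nrf2 function is reported as luminescence of an ARE-controlled luciferase in A549 cells. Compounds were tested at several concentrations, and a CellTiter-Fluor read on the same wells flagged cytotoxicity.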
Nrf2 ARE act – activators of Nrf2 (ARE) signaling; AID 624171; Potency, µM (doses to about 46.1 µM), without a hit: at the highest dose activation, usual class: activators; actives 0.31% (n = 410,000); AREc32 ARE-luciferase reporter (MCF7-derived line), luminescence, 24 h; further: potency means the concentration at half of the fitted maximal effect; % of control where 0% means no effect; nearly all actives have a fitted effect of over 65% in size
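ARE-driven firefly luciferase activity in AREc32 cells measured after a 24 hr compound exposure at 37 deg C, using Steady-Glo reagent and a 30 min room-temperature hold.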
A549 tox-1 – kills or reduces viability of A549 cells in Nrf2 counter-screen; A549 ARE-Fluc cells, CellTiter-Fluor viability, 18-24 h; Potency, µM (doses to about 46 µM), for inactives: at the highest dose activity change, negative = cytotoxicity, hits mostly inhibitors; actives 0.16% (n = 390,000); further: potency means the concentration at half of the fitted maximal effect; on the % scale 0 is the no-effect control and ±100 the full control effect
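A549 ARE-Fluc cells in 5% FBS OPTI-MEM, 5000 cells/well, rested 2 h then exposed to compounds in concentration-response for 18-24 h at 37 °C. Viability by CellTiter-Fluor fluorescence (Ex 405/Em 525) after 30 min; luciferase luminescence (BugLite, 15 min, RT) read afterwards.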
Giardia kill – kills Giardia lamblia; Giardia lamblia trophozoite viability; activity change, % at 7.66 µM, hits read low; actives 0.15% (n = 340,000); in the data active means activity change below about -80%; inconclusive means between about -30% and that limit;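 further: parasites exposed to compound for two days anaerobically before the ATP read; on the % scale 0 is the no-effect control and ±100 the full control effect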
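Media and compound were dispensed first, then trophozoites at 100 cells/well; plates sat 48 hrs at 37 deg C without oxygen before ATP luminescence reagent was added and read after 15-30 min at room temperature.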
Apoferritin bind – binds horse apoferritin like a general anesthetic; Potency, µM (doses to about 77.5 µM), inactives show at the top dose activity change, negative = displacement, usual class: inhibitors; P02791; apoferritin/1-aminoanthracene competitive binding, fluorescence; actives 0.074% (n = 350,000); AID 485281; further: potency means the concentration at half of the fitted maximal effect; on the % scale 0 is the no-effect control and ±100 the full control effect; nearly all actives have a fitted effect of over 20% in size
Target sequence (P02791 2-175 limits assumed): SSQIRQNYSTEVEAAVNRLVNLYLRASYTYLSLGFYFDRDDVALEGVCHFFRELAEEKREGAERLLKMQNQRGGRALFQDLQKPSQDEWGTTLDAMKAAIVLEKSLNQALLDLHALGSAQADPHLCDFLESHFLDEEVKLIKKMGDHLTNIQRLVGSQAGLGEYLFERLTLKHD
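Horse-spleen apoferritin (10 uM) in 50% saturated 1-aminoanthracene in PBS was incubated 10 min at room temperature with compound. Fluorescence (ex 380, em 535 nm) was normalized to free and bound 1-AMA, with concentration-response fitted by a four-parameter Hill equation.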
IDH1 R132H inh – blocks human mutant IDH1 R132H enzyme; O75874; IDH1-R132H enzyme, NADPH consumption, diaphorase/resazurin fluorescence; Potency, µM (highest dose often 76.6 µM), for inactives: top-dose activity change, negative = inhibition, hits mostly inhibitors; actives 0.093% (n = 390,000); AID 602179; further: potency means the concentration at half of the fitted maximal effect; on the % scale 0 is the no-effect control and ±100 the full control effect; nearly all actives have a fitted effect of over 65% in size
Target sequence (O75874 whole entry R132H, stated change not applied): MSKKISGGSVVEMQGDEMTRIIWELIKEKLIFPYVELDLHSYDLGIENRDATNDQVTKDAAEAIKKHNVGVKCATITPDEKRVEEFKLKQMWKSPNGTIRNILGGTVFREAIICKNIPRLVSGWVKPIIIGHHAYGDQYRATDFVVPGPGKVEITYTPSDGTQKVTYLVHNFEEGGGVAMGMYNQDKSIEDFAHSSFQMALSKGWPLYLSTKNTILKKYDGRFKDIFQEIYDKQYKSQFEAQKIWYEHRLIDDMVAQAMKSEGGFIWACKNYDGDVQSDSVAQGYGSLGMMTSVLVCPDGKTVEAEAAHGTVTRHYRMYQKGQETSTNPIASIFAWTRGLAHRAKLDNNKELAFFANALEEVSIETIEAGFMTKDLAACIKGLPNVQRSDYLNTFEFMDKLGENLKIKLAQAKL
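IDH1-R132H (0.5 ug/mL dispensed) in pH 7.5 Tris buffer was preincubated 30 min with compound, then given a substrate mix of 0.016 mM NADPH and 2 mM alpha-KG for 80 min at room temperature; remaining NADPH was read by diaphorase/resazurin fluorescence.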
FLuc counter 3 – counter-screen for Nrf2 inhibitors: firefly luciferase enzyme inhibition | shares compounds with Nrf2 block | purified firefly luciferase, luminescence inhibition | Potency, µM (series often up to 57.5 µM), without a hit: top-dose activity change, negative = inhibition, actives largely listed as inhibitors | actives 4% (n = 1,400); further: potency means the concentration at half of the fitted maximal effect; on the % scale 0 is the no-effect control and ±100 the full control effect; nearly all actives have a fitted effect of over 65% in size
A549 tox-2 – toxic to A549 ARE-Fluc cells in Nrf2 counterscreen. shares compounds with Nrf2 block. A549 ARE-Fluc cells, cytotoxicity counterscreen. Potency, µM (top dose mostly 46.1 µM), without a hit: at the highest dose activity change, negative = cytotoxicity, hits mostly inhibitors. actives 2% (n = 1,400);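 further: potency means the concentration at half of the fitted maximal effect; cells exposed to compounds for 18 to 24 hours; on the % scale 0 is the no-effect control and ±100 the full control effect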
Nrf2 ARE inh – confirmation of Nrf2 inhibitors in A549 ARE reporter cells. actives 74% (n = 1,400). AID 720524. Potency, µM (titrated, usually from 46.1 µM), for the others: at the top dose activity change, negative = inhibition, actives largely listed as inhibitors. shares compounds with Nrf2 block. A549 ARE-firefly luciferase reporter, luminescence; further: potency means the concentration at half of the fitted maximal effect; on the % scale 0 is the no-effect control and ±100 the full control effect; nearly all actives have a fitted effect of over 65% in size
Numbers without * were called inactive. Unless noted, the call rests on the fitted dose curve; in most records, active means well fitted curve in the direction sought with a large enough effect; inconclusive means small, poorly fitted or top-dose-only effect, or another doubt; inactive means no such curve, though single readings can be large; an effect the other way counts as inactive or inconclusive.

`Cc1cc2ccccc2c[n+]1C1CCCCC1` gave FLuc counter 3 0%, A549 tox-2 -8% and Nrf2 ARE inh 1.3µM*.
N#Cc1nc(NCCCO)nc(Nc2ccccc2)n1 was read as Nrf2 block 3%, A549 tox-1 6% and Apoferritin bind -11%.
`C/C(=N\Nc1nccnc1Cl)c1ccc(O)cc1` gave Nrf2 block 28%, Nrf2 ARE act 23%, A549 tox-1 -6%, Giardia kill 2, Apoferritin bind -1% and IDH1 R132H inh -4%.
Screening CC1CCCC(NC(=O)NC(=O)CCl)C1C (stereo unspecified) returned Nrf2 block -2%, Nrf2 ARE act inconclusive, A549 tox-1 1%, Giardia kill -9, Apoferritin bind inconclusive and IDH1 R132H inh -10%.
`CC(NNC(=S)N1CCN(c2ccccn2)CC1)c1nccc2ccccc12` (stereo unspecified) gave Nrf2 block 5.8µM*, Nrf2 ARE act 3%, A549 tox-1 inconclusive, Giardia kill -11, IDH1 R132H inh 1%, FLuc counter 3 -13%, A549 tox-2 inconclusive and Nrf2 ARE inh inconclusive.
`Cc1ccc(OCCCCn2c(CCNC(=O)C(C)(C)C)nc3ccccc32)cc1` gave Nrf2 block -29%, Nrf2 ARE act 1%, A549 tox-1 -13%, Apoferritin bind 2% and IDH1 R132H inh 26%.
For COc1cc(OC)c(/C=C/c2cc3c4ccccc4ccc3[n+](C)c2)c(OC)c1 the results were FLuc counter 3 6.7µM*, A549 tox-2 -15% and Nrf2 ARE inh 4.6µM*.
COC(=O)[C@@]1(Cc2ccc(F)cc2)[C@H]2c3cc(C(=O)N(C)C)n(Cc4cccc5ccccc45)c3C[C@H]2CN1C(=O)c1ccccc1 was read as Apoferritin bind -3%.
COc1cc(S(=O)(=O)NCc2ccncc2)ccc1Br was read as Nrf2 block 3.3µM*, Nrf2 ARE act -1%, A549 tox-1 -16%, Giardia kill -3, Apoferritin bind -5%, IDH1 R132H inh 1%, FLuc counter 3 -2%, A549 tox-2 -2% and Nrf2 ARE inh 3.7µM*.
`COc1cc(OC)cc(-c2cc3nc(C)c(CCC(=O)O)c(C)n3n2)c1` gave Nrf2 block 1.5µM*, Nrf2 ARE act -5%, A549 tox-1 0%, Giardia kill 8, Apoferritin bind -5%, IDH1 R132H inh -4%, FLuc counter 3 11µM*, A549 tox-2 4% and Nrf2 ARE inh 2.6µM*.
For N=c1ccn(Cc2c(Cl)cccc2Cl)cc1 the results were Nrf2 block 5.2µM*, Nrf2 ARE act -1%, A549 tox-1 -5%, Giardia kill -3, Apoferritin bind -8%, IDH1 R132H inh -2%, FLuc counter 3 2%, A549 tox-2 -3% and Nrf2 ARE inh 4.1µM*.
For Cc1cccc(C(=O)OCC(=O)NC(=O)NC2CCCCC2)c1 the results were Nrf2 ARE act -1% and IDH1 R132H inh -5%.
For Nc1nncn1C(=O)c1ccc(Cl)cc1Cl the results were Nrf2 block 1.6µM*, Nrf2 ARE act -2%, A549 tox-1 -1%, Giardia kill -2, Apoferritin bind -7%, IDH1 R132H inh 0%, FLuc counter 3 -10% and A549 tox-2 -20%.
CC(=O)c1c(C)[nH]c(C(=O)OCC(=O)NCc2ccc(Cl)cc2)c1C was read as Nrf2 block 8.2µM*, Nrf2 ARE act 6%, A549 tox-1 -14%, Giardia kill 23, IDH1 R132H inh 2%, FLuc counter 3 2%, A549 tox-2 0% and Nrf2 ARE inh 13µM*.
COc1ccccc1-c1nc2c(c(SCC(=O)Nc3ccccc3F)n1)Cc1c(CO)cnc(C)c1O2 was read as Nrf2 block -27%, Nrf2 ARE act 3%, A549 tox-1 -1%, Apoferritin bind -22% and IDH1 R132H inh -10%.
`O=C(/C=C\c1ccco1)Nc1nc(-c2ccccc2)cs1` gave Nrf2 block 11%, Nrf2 ARE act 9%, A549 tox-1 0%, Giardia kill -6, Apoferritin bind -14% and IDH1 R132H inh 0%.
`O=S(=O)(c1ccc(OC(F)(F)F)cc1)N1CCN(c2nc(-c3cccs3)nc3ccccc23)CC1` gave Nrf2 block -22%, A549 tox-1 0% and Giardia kill 8.
Cc1cc(NC(=O)c2ccc(Cn3nc(C)c(Br)c3C)o2)no1 was read as Nrf2 block 9%, Nrf2 ARE act 3%, A549 tox-1 5%, Giardia kill 3, Apoferritin bind -5% and IDH1 R132H inh 9%.
O=C1/C(=C/c2ccccn2)COc2ccccc21 was read as Nrf2 block 37%, Nrf2 ARE act 19%, A549 tox-1 3%, Giardia kill 5, Apoferritin bind -16% and IDH1 R132H inh 3%.
`O=S(=O)(c1ccc(NC(=S)NCCC(c2ccccc2)c2ccccc2)cc1)N1CCOCC1` gave Nrf2 block 4.1µM*, Nrf2 ARE act 1%, A549 tox-1 inconclusive, Giardia kill 8, Apoferritin bind 10%, IDH1 R132H inh -3%, FLuc counter 3 -12%, A549 tox-2 -25% and Nrf2 ARE inh inconclusive.
